Sm TGR block = inhibitors of Schistosoma mansoni thioredoxin glutathione reductase | Q962Y6 | purified TGR, DTNB reduction, TNB absorbance 405 nm | Potency, µM (top dose mostly 114 µM), usual class: inhibitors | 360,000 compounds, 3% hits | AID 485364; also: nearly all actives have a fitted effect of over 60% in size
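TGR 20 nM + NADPH 100 uM (dispensed conc.), cpd preinc 15 min RT; start with NADPH (500 uM addition) then DTNB (15 mM addition). Kinetic TNB absorbance, 405 nm filter. Four-parameter Hill fit across titration.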
LmPK inh = blocks Leishmania mexicana pyruvate kinase activity; Q27686; AID 1721; 290,000 compounds, 0.37% hits; purified LmPK, Kinase-Glo ATP luminescence, 1 h; Potency, µM (series often up to 57.5 µM), most hits filed as inhibitors
Target sequence (Q27686 whole entry, looked up): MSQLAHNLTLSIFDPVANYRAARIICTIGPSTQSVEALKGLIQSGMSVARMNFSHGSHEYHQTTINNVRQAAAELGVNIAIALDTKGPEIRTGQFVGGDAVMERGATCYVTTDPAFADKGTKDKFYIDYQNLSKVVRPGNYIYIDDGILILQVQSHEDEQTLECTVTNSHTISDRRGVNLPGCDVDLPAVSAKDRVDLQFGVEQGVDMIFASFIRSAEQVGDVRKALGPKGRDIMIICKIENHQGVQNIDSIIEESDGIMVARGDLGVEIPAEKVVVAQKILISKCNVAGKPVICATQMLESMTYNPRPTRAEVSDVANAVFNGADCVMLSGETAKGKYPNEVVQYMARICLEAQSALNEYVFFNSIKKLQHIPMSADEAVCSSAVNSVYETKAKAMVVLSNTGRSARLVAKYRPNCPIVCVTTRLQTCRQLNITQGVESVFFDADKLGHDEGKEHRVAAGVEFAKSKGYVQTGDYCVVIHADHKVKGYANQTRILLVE
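Pyruvate kinase activity monitored as ATP production (luciferase luminescence). Conditions: 0.1 nM enzyme, 0.5 mM PEP, 0.1 mM ADP, 1 h, RT; normalized against uninhibited and no-enzyme wells.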
TbPYK inhibitor = inhibitors of Trypanosoma brucei pyruvate kinase | TbPYK enzyme, Kinase-Glo Plus ATP luminescence, 45 min | Q57TT1 | 410,000 compounds, 0.12% hits | Potency, µM (titrated, usually from 76.8 µM), usual class: inhibitors; also: nearly all actives have a fitted effect of over 50% in size
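TbPYK + substrate in 50 mM TEA pH 7.2, 100 mM KCl, 10 mM MgCl2, 0.05% BSA, 0.01% Tween-20; cpd pinned; ADP 130 uM final; 45 min RT; Kinase-Glo Plus 10 min; luminescence endpoint.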
RE007 growth inh = less growth of the S. pombe RE007 Vpr strain. S. pombe RE007 Vpr strain, BacTiter-Glo ATP luminescence, 24 h. Potency, µM (highest dose often 92.2 µM), hits mostly inhibitors. 360,000 compounds, 0.21% hits; active = well fitted falling curve with a large enough effect; inconclusive = small, poorly fitted or top-dose-only effect; inactive = no such curve, though single readings can be large or run the other way; also: nearly all actives have a fitted effect of over 50% in size
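Fission yeast RE007 carrying one integrated HIV-1 vpr copy, seeded at OD 0.01 in PMG+AL medium with 23 nL pinned compound. Grown 24 h at 30 degrees; viability read by BacTiter-Glo luminescence after 5 min.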
Giardia FBPA inh = inhibitors of Giardia lamblia fructose-1,6-bisphosphate aldolase; purified Giardia FBPA; Potency, µM (top dose mostly 59.6 µM), usual class: inhibitors; 290,000 compounds, 0.71% hits; also: nearly all actives have a fitted effect of over 55% in size
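Giardia FBPA (40 nM reagent) was preincubated 10 min at RT with compound (up to 57.5 uM final), then substrate plus GAPDH/TPI/NAD/arsenate coupling system with diaphorase/resazurin was added; resorufin fluorescence (525/598 nm) was read after 20 min.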
A number is an active result; i = inactive; ? = inconclusive; nt = no result given; [ ] = dose if it differs, or a comment. Compounds with a hit are over-represented: about 3.3% of the library has one in this group of screens. Unless noted, calls follow the shape of the dose curve; as a rule, active = well fitted curve in the direction sought with a large enough effect; inconclusive = small, poorly fitted or top-dose-only effect, or another doubt; inactive = no such curve, though single readings can be large; an effect the other way counts as inactive or inconclusive.

SMILES	Sm TGR block	LmPK inh	TbPYK inhibitor	RE007 growth inh	Giardia FBPA inh
COc1ccc(CN(C)CC2CCCN(CCc3ccc(F)cc3)C2)cc1OC (stereo unspecified)	i	i	i	i	i
COc1cc(OC)cc(C(=O)Nc2cc(NC(=O)c3ccco3)ccc2OC)c1	i	i	i	i	i
CC(=O)n1cc([C@H]2C=C(C(=O)N3CCN(Cc4ccc5c(c4)OCO5)CC3)O[C@@H](OCc3ccc(CO)cc3)C2)c2ccccc21	i	i	i	i	i
CCC(=O)N(Cc1ccc2c(c1)OCO2)Cc1cc2cc(OC)ccc2[nH]c1=O	i	i	i	i	i
COc1ccc(C2=NO[C@@](CC(=O)O)(C(=O)Nc3ccc4c(c3)OCCO4)C2)cc1	22µM	i	i	i	i
COc1ccc(-c2cc(-c3n[nH]c(=S)n3-c3ccccc3OC)[nH]n2)cc1	i	11µM	i	i	i
CCOCCCNC(=S)Nc1ccc2nc(N3CCCC3)cc(C)c2c1	50.1µM	i	i	i	i
Cc1ccc(C(=O)CN2C(=O)C(=O)N(Cc3ccccc3)C2=O)cc1	?	i	i	i	i
Cn1c(N)c(C(=O)CCl)c(=O)n(Cc2ccccc2)c1=O	11.2µM	i	i	i	i
CCO/C=N/Nc1nc(C(F)(F)F)nc2c1cnn2Cc1ccccc1	i	i	i	i	i
Cn1c(SCc2ccccc2)nnc1C1CCCNC1 (stereo unspecified)	45µM	i	i	i	i
O=C(NC(NC1CCS(=O)(=O)C1)C(=O)c1cccs1)c1ccccc1 (stereo unspecified)	i	i	i	i	i
COc1cc(OC)cc(C(=O)N2CCN(S(C)(=O)=O)CC2)c1	i	i	i	i	i
Cc1ccc(S(=O)(=O)CCC(=O)OCCOc2ccc(Br)cc2)cc1	nt	nt	i	i	nt
Cc1nc2sc(-c3ccccc3)cc2c(=O)n1N	i	7.1µM	?	?	i
CCOc1ccc(N(CC(=O)NCc2ccco2)S(=O)(=O)c2ccc(OC)c(OC)c2)cc1	32µM	i	i	i	i
COC(=O)c1ccc(Cn2c(C)c(C(=O)NCc3ccc([N+](=O)[O-])cc3)sc2=O)o1	nt	nt	i	i[18.4 µM]	nt
CS(=O)(=O)N(CC(=O)NCCSCc1ccco1)c1ccc2c(c1)OCO2	?	i	i	i	i
COc1ccc(Cl)cc1NC(=O)CN1C(=O)CCS(=O)(=O)c2ccccc21	50µM	i	i	i	i
N/C(=N\OC(=O)c1ccc(Cl)cc1Cl)c1ccccn1	i	7.1µM	i	i	i
Cc1ccc2[nH]c3c(c2c1)CCCC3NC(=O)CCl (stereo unspecified)	45µM	i	i	i	i
CCOC(=O)C1(Cc2ccccc2C(F)(F)F)CCN(CC(O)CO)CC1 (stereo unspecified)	i	i	i	i	i
C=CCn1c(SCC(=O)NCCCC)nc2scc(-c3ccco3)c2c1=O	14.1µM	i	i	i	i
Fc1ccc(NC(=S)Nc2cccnc2)c(F)c1F	14µM	i	i	i	i
[N-]=[N+]=NC(c1ccccc1)C(NC(=O)c1cc(C(F)(F)F)cc(C(F)(F)F)c1)c1ccccc1 (stereo unspecified)	nt	nt	i	i	nt
SMILES	Sm TGR block	LmPK inh	TbPYK inhibitor	RE007 growth inh	Giardia FBPA inh
COC(=O)C1=C(C)NC(=O)/C1=C\c1cc(C)n(-c2ccccc2)c1C	28.2µM	i	i	?	?
Cc1ccc(C(=O)O/N=C(\N)c2ccccn2)c(Cl)c1	i	?	14µM	13µM	i
N=C1C=CC=C2C1=NC1(CCCCC1)N2O	20µM	i	i	i	?
O=C(O)C1CCC(=O)N1C(=O)OCc1ccccc1 (stereo unspecified)	i	i	i	i	i
COc1ccc(N(CC(=O)NCCSCc2ccco2)S(=O)(=O)c2ccccc2)cc1	?	i	i	i	i
O=C(N/N=C/c1ccncc1)c1ccccn1	i	i	i	i	?
O=C(Nc1ccc(F)cc1)NC1CCN(Cc2c(F)cccc2Cl)CC1	i	i	i	i	i
O=C(COC(=O)C1CC(=O)N(Cc2ccco2)C1)Nc1ccccc1[N+](=O)[O-] (stereo unspecified)	i	nt	i	i	nt
O=C(c1cc(-c2ccco2)nc2ccccc12)N1CCCC(C(F)(F)F)C1 (stereo unspecified)	35.5µM	nt	i	i	nt
CN(C)CC(=O)c1c(N)n(Cc2ccccc2)c(=O)n(C)c1=O	i	i	i	i	i
COc1ccc(-c2cc(C(F)(F)F)nc(SCC(=O)Nc3ccc(C(C)=O)cc3)n2)cc1	i	nt	i	nt	nt
CCC(=O)N1CCc2cc(Br)cc(S(=O)(=O)N(C)c3ccc(OC)cc3)c21	i	i	i	i	i
CCOC(=O)C(=CNNc1ccccc1)C(=O)OCC	2.2µM	i	i	i	i
CCOC(=O)NC1(Nc2ccc(Cl)cn2)Oc2ccccc2O1	7.1µM	i	nt	nt	?
COc1ccc(-c2nc3ncccn3c2Br)cc1	i	?	i	i	i
CCC1CCCCN1S(=O)(=O)c1ccc(C(=O)Nc2nnc(-c3ccccc3Cl)o2)cc1 (stereo unspecified)	i	i	i	i	?
CCCN(CCC)CCCNC(=O)c1nn(-c2cccc(OC)c2)c(=O)c2ccccc12	i	i	i	i	i
O=C(/C=C/c1ccco1)N1CCN(S(=O)(=O)c2ccc(F)c(F)c2F)CC1	5.01µM	i	i	i	i
O=C(CSc1nnc2ncccn12)N1CCCCCC1	i	i	i	i	i
CCCCCN(CCCCC)C(=O)[C@H](CCC(=O)O)NC(=O)c1ccc(Cl)c(Cl)c1	nt	nt	nt	nt	i
Oc1c(C(Nc2cccc(C(F)(F)F)c2)c2cccnc2)ccc2cccnc12 (stereo unspecified)	0.71µM	i	i	i	?
Cn1c(=O)c(C(=O)CCl)c(N)n(Cc2ccccc2)c1=O	7.08µM	i	i	i	i
Cc1ccsc1/C=C1/C(=O)NN(c2ccccc2)C1=O	i	?	i	i	?
CCCN1CCC2(CC1)NC(C(=O)O)Cc1c2[nH]c2ccccc12 (stereo unspecified)	25µM	i	i	i	i
Cc1ccc2[nH]c3c(c2c1)CCCC3C(N)=O (stereo unspecified)	i	i	i	i	i
SMILES	Sm TGR block	LmPK inh	TbPYK inhibitor	RE007 growth inh	Giardia FBPA inh
O=C(NNC(=O)OCc1ccccc1)OCc1ccccc1	nt	nt	i	i	nt
C=CCn1c(O)c(C(CC)=Nc2ccc(N(C)C)cc2)c(=O)[nH]c1=O	32µM	i	i	i	?
Cc1cc(OCC(=O)Nc2cccnc2)c2c(C)c(C)c(=O)oc2c1	i	i	i	i	i
COc1cc2ccccc2cc1C(=O)N1CCCC(C(F)(F)F)C1 (stereo unspecified)	i	nt	i	i	nt
COC(=O)c1scc(C)c1NC(=O)/C=C/C(=O)O	1.41µM	i	i	i	i
Cc1ccc(N2CC(C(=O)NCCS(=O)(=O)N3CCN(c4ccc(F)cc4)CC3)CC2=O)cc1 (stereo unspecified)	i	i	i	i	i
Cc1cc(NC(=O)c2ccc3c(c2)OCO3)ccc1NC(=O)c1ccco1	i	14.1µM	i	i	i
NNC(=S)NC1CCCCCCCCCCC1	i	i	i	i	i
